{
  "source": "paper PMC4336329",
  "about": "(PLoS ONE, 2015)",
  "note": "Among all 310,000 compounds or so, about 14,000 (4.5%) showed an effect of 50% or more. The effect is printed as a negative number. The sample as a whole holds a higher share of strong results than the screen did.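 Also: peak tail current of the secondary pulse compared with the same well before compound.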",
  "data": [
    {"target": "human ether-à-go-go-related gene (hERG) potassium channel (human, UniProt Q12809)", "sequence (Q12809 whole entry, looked up)": "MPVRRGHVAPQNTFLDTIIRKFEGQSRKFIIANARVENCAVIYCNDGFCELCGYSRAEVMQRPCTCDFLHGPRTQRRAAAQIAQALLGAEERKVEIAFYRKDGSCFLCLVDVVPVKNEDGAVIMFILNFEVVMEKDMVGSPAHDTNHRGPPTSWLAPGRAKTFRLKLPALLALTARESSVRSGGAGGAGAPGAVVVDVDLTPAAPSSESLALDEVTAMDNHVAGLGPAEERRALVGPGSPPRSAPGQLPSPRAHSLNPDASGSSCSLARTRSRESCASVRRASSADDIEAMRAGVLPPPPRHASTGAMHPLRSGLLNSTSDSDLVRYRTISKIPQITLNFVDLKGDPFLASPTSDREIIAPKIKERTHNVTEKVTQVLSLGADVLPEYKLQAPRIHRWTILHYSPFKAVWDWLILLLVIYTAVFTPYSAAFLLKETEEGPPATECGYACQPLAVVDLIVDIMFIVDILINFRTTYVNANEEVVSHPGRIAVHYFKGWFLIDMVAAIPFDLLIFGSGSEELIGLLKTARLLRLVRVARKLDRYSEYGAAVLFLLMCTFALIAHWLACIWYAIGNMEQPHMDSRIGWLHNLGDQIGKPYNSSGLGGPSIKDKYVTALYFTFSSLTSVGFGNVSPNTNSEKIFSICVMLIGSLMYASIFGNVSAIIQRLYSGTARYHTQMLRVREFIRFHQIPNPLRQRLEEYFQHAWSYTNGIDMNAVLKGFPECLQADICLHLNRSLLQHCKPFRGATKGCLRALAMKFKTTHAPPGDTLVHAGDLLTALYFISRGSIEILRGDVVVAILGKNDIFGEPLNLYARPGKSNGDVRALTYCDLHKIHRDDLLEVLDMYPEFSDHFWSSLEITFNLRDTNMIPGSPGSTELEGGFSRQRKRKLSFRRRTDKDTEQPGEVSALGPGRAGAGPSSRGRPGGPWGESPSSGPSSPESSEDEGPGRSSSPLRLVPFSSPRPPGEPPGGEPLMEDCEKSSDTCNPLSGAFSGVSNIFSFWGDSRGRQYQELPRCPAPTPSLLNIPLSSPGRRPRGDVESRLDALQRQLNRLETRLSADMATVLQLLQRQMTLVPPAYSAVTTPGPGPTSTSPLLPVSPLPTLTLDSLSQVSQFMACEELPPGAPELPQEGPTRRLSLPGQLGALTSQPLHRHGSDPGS", "assay": "primary screen, population patch clamp on CHO cells stably expressing hERG; higher = less effect of the substance", "units": {"hERG current change (%, negative = inhibition) at 10uM": "%"}, "values": [
      {"compound": "CC[C@H](C)[C@@H](NC(=O)O[C@@H]1C(=O)c2cc(OC)ccc2O[C@H]1c1ccc(OC)c(Br)c1)C(=O)OC", "hERG current change (%, negative = inhibition) at 10uM": -1.62},
      {"compound": "O=C(CCN1CCN(Cc2ccccc2)CC1)NNC(=O)Nc1cccc(Cl)c1", "hERG current change (%, negative = inhibition) at 10uM": -47},
      {"compound": "O=C(Cn1nc(-c2ccccc2)ccc1=O)N1CCOCC1", "hERG current change (%, negative = inhibition) at 10uM": -6.25},
      {"compound": "CCOc1ccc(S(=O)(=O)N2CCCCC2)cc1NC(=O)c1c(CC)noc1C", "hERG current change (%, negative = inhibition) at 10uM": 11.8},
      {"compound": "CCOC(=O)CC1COCCN1C(=O)c1cc(COc2ccc(F)cc2Cl)on1", "note": "(centres unmarked)", "hERG current change (%, negative = inhibition) at 10uM": -23.2},
      {"compound": "CC(=O)Nc1cc(C(=O)NCc2ccco2)ccc1Sc1ccc(F)cc1", "hERG current change (%, negative = inhibition) at 10uM": -40.8},
      {"compound": "O=C(NCc1ccncc1)c1cc(F)c(F)cc1Cl", "hERG current change (%, negative = inhibition) at 10uM": 14.2},
      {"compound": "CCn1cc(/C=N\\NC(=O)Cc2ccc([N+](=O)[O-])cc2)c(C)n1", "hERG current change (%, negative = inhibition) at 10uM": -25.1},
      {"compound": "O=C(NCc1ccccc1)c1ccc(F)c(S(=O)(=O)N2CCOCC2)c1", "hERG current change (%, negative = inhibition) at 10uM": -17.4},
      {"compound": "Cn1nccc1C(=O)Nc1ccn(C23CC4CC(CC(C4)C2)C3)n1", "hERG current change (%, negative = inhibition) at 10uM": -11.6},
      {"compound": "O=C(/C=C/c1ccco1)Nc1ccc(CN2CCOCC2)cc1", "hERG current change (%, negative = inhibition) at 10uM": -31.3},
      {"compound": "CCOC(=O)N1CCN(CC(=O)Nc2ccc(C)cc2)CC1", "hERG current change (%, negative = inhibition) at 10uM": -63.2},
      {"compound": "CCCNC(=O)NC(=O)CSc1nnc(-c2ccncc2)n1CC", "hERG current change (%, negative = inhibition) at 10uM": 11.6},
      {"compound": "CC1=Nc2cc(C(=O)N3CCCC3)ccc2Sc2c(C)ccc(C)c21", "hERG current change (%, negative = inhibition) at 10uM": -19.5},
      {"compound": "Cc1ccc(SCC(=O)NCc2ccncc2)cc1", "hERG current change (%, negative = inhibition) at 10uM": -6.77},
      {"compound": "Cc1[nH]c2ccc(C(=O)N3CCN(c4ccccn4)CC3)cc2c1C", "hERG current change (%, negative = inhibition) at 10uM": -2.92},
      {"compound": "CCn1c(-c2cc(-c3cc(OC)ccc3OC)nc3ccccc23)n[nH]c1=S", "hERG current change (%, negative = inhibition) at 10uM": -10.3},
      {"compound": "C=CCOc1c(CNc2ccc(S(N)(=O)=O)cc2)cccc1OC", "hERG current change (%, negative = inhibition) at 10uM": 2.97},
      {"compound": "OCCC1CN(Cc2cccc3nccnc23)CCN1Cc1ccc(F)cc1", "note": "(centres unmarked)", "hERG current change (%, negative = inhibition) at 10uM": -30.8},
      {"compound": "COc1ccc(-n2cnc3cc(C(=O)NC4CCCC4)ccc32)cc1", "hERG current change (%, negative = inhibition) at 10uM": -67.9},
      {"compound": "COCCCn1c(=NC(=O)c2ccncc2)c(C#N)cc2c(=O)n3cccc(C)c3nc21", "hERG current change (%, negative = inhibition) at 10uM": -68},
      {"compound": "O=C(CN1CCN(Cc2ccccc2Cl)CC1)N/N=C/C=C\\c1ccccc1[N+](=O)[O-]", "hERG current change (%, negative = inhibition) at 10uM": -76.2},
      {"compound": "O=C1CC(c2ccco2)CC(O)=C1C=NCCN1CCN(C(=O)Nc2ccc(Cl)cc2)CC1", "note": "(centres unmarked)", "hERG current change (%, negative = inhibition) at 10uM": -66.4},
      {"compound": "CC(=O)Nc1cccc(-c2cnc3ccccc3n2)c1", "hERG current change (%, negative = inhibition) at 10uM": -9.95},
      {"compound": "Cn1c(SCc2ccccc2)nnc1-c1ccc2nonc2c1", "hERG current change (%, negative = inhibition) at 10uM": -9.18},
      {"compound": "COCCn1c(-c2ccccc2F)n[nH]c1=S", "hERG current change (%, negative = inhibition) at 10uM": 21.5},
      {"compound": "CN(Cc1cccs1)C(=O)c1ccc(S(=O)(=O)N2CCCCC2)cc1", "hERG current change (%, negative = inhibition) at 10uM": -18.8},
      {"compound": "Cc1cccn2c(=O)c(C=O)c(N3CCN(C)CC3)nc12", "hERG current change (%, negative = inhibition) at 10uM": -0.442},
      {"compound": "O=[N+]([O-])c1ccccc1S(=O)(=O)N(CC(O)CN1CCCCC1)c1ccccc1", "note": "(centres unmarked)", "hERG current change (%, negative = inhibition) at 10uM": -29.9},
      {"compound": "CCOC(=O)c1ccc(-n2ccnc2)c(NC(=O)c2ccc(C(C)(C)C)cc2)c1", "hERG current change (%, negative = inhibition) at 10uM": -41},
      {"compound": "COc1ccccc1N1CCN(C(=O)CCc2ccccc2)CC1", "hERG current change (%, negative = inhibition) at 10uM": -11.4},
      {"compound": "COCCc1nn2c(=O)cc(COC(=O)c3cc(OC)c(OC)c(OC)c3)nc2s1", "hERG current change (%, negative = inhibition) at 10uM": -22.6},
      {"compound": "Clc1ccc(-c2csc(N3CCc4ccccc4C3)n2)cc1", "hERG current change (%, negative = inhibition) at 10uM": 14.3},
      {"compound": "CN(C)CCN(C(=O)c1cccc(N2C(=O)CCC2=O)c1)c1nc2ccc(Br)cc2s1.Cl", "hERG current change (%, negative = inhibition) at 10uM": -48.7},
      {"compound": "CCN(CCCNC(=O)CN1C(=O)COc2ccccc21)c1cccc(C)c1", "hERG current change (%, negative = inhibition) at 10uM": -11.3},
      {"compound": "COc1ccc(/C=N/NC(C)(C)C)c(OC)c1.Cl", "hERG current change (%, negative = inhibition) at 10uM": 12.3},
      {"compound": "COc1ccc(OCCCN2CCCCCC2)cc1.O=C(O)C(=O)O", "hERG current change (%, negative = inhibition) at 10uM": -19.3},
      {"compound": "CC(=O)N1N=C(c2ccc([N+](=O)[O-])cc2)CC1c1ccccc1Cl", "note": "(centres unmarked)", "hERG current change (%, negative = inhibition) at 10uM": -66},
      {"compound": "CC(=O)c1c(C)n(Cc2ccccc2)c2ccc(O)cc12", "hERG current change (%, negative = inhibition) at 10uM": 12.8},
      {"compound": "CCCNCc1cc(Br)ccc1OCC(=O)NCCc1ccccc1", "hERG current change (%, negative = inhibition) at 10uM": -63.5},
      {"compound": "Cc1ccc(S(=O)(=O)N2CCC(C(=O)OCc3c(C)noc3C)CC2)cc1C", "hERG current change (%, negative = inhibition) at 10uM": -15.8},
      {"compound": "O=C(OCn1ncc(Br)c(Br)c1=O)c1ccc(F)cc1", "hERG current change (%, negative = inhibition) at 10uM": -51.4},
      {"compound": "Cc1c(NC(=S)/C=C2\\N(C)c3ccccc3C2(C)C)c(=O)n(-c2ccccc2)n1C", "hERG current change (%, negative = inhibition) at 10uM": 0.171},
      {"compound": "C=CCn1c(SC(C)C#N)nc2sc(CC)cc2c1=O", "note": "(centres unmarked)", "hERG current change (%, negative = inhibition) at 10uM": -41.2},
      {"compound": "COc1ccccc1C(=O)N(CCN(C)C)c1nc2cc(C)cc(C)c2s1.Cl", "hERG current change (%, negative = inhibition) at 10uM": -82},
      {"compound": "CC(C)=CCN1CCN(Cc2cc(CC(C)C)n[nH]2)CC1CCO", "note": "(centres unmarked)", "hERG current change (%, negative = inhibition) at 10uM": -9.57},
      {"compound": "CC(C)(CC(=O)OCC(=O)Nc1ccccc1F)CC1=NS(=O)(=O)c2ccccc2N1", "hERG current change (%, negative = inhibition) at 10uM": 0.85},
      {"compound": "O=C(CCC1CCCC1)N1CCN(C(=O)COc2ccccc2)CC1", "hERG current change (%, negative = inhibition) at 10uM": -28.8},
      {"compound": "OC(CN1CCOCC1)Cn1c(-c2cccc(Cl)c2)nc2ccccc21", "note": "(centres unmarked)", "hERG current change (%, negative = inhibition) at 10uM": -21.3},
      {"compound": "COc1ccc(-c2cc(C(=O)N3CCN(Cc4ccc5c(c4)OCO5)CC3)on2)cc1OC", "hERG current change (%, negative = inhibition) at 10uM": 2.8},
      {"compound": "C=CCn1c(SCc2ccccc2C#N)nnc1-c1ccccc1O", "hERG current change (%, negative = inhibition) at 10uM": -23.7},
      {"compound": "COc1ccc(CCNC(=O)C2CCN(S(=O)(=O)c3ccc(NC(C)=O)cc3)CC2)cc1OC", "hERG current change (%, negative = inhibition) at 10uM": 9.83},
      {"compound": "CCN(CC)CCn1c2c(c(SCC(=O)Nc3cccc4ccccc34)nc1=O)CCCC2", "hERG current change (%, negative = inhibition) at 10uM": -63.8},
      {"compound": "COc1ccc(CCNCc2cc3ccc(C)cc3[nH]c2=O)cc1OC", "hERG current change (%, negative = inhibition) at 10uM": -73.6},
      {"compound": "COc1cc2c3nnc(-c4ccc(F)cc4)c-3cn(Cc3cccc(F)c3)c2cc1OC", "hERG current change (%, negative = inhibition) at 10uM": 29.7},
      {"compound": "CCCC(=O)c1cc(F)c(N2CCN(S(=O)(=O)c3ccccc3)CC2)cc1C", "hERG current change (%, negative = inhibition) at 10uM": 13.2}
    ]}
  ]
}
